The nature of assay [1]: qHTS assay to identify small molecule antagonists of the TGF-beta/Smad signaling pathway - cell viability counter screen (AID 1346824). Further: nearly all actives have a fitted effect of over 50% in size. The method, boiled down: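 SBE-bla HEK 293T cells, incubated overnight, then compound plus 0.25 ng/mL TGF-beta1 (stock added) for 5 hr at 37 C. Viability was read in the same wells by CellTiter-Glo luminescence after 30 min at room temperature.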
(qHTS replaces the single test concentration by a dilution series.)

Assay [2] can be described thus: qHTS assay to identify small molecule agonists of the TGF-beta/Smad signaling pathway (AID 1346859; active means well fitted activation curve with a large enough effect in the signal ratio in the repeat runs, not every such curve was filed as active; the % refers to the signal ratio; further: series mostly up to about 77 µM). The method, boiled down:
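Dual-wavelength fluorescence (460/530 nm emission) quantified beta-lactamase expression under the Smad binding element in HEK 293T cells following 5 hr compound treatment at 37 C.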

The target of assay [3] is Thyrotropin-releasing hormone receptor (Homo sapiens) (UniProt P34981). The assay is described as follows: qHTS assay to identify small molecule antagonists of the thyrotropin-releasing hormone receptor (TRHR) signaling pathway (AID 1346877; active means well fitted inhibition curve with a large enough effect in the repeat runs, not every such curve was filed as active; further: series mostly up to about 51 µM). In outline:
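In this cell-based calcium flux format, HEK293 cells expressing TRHR received test compound for 5 min before the agonist TRH (1 nM final). Dye loading lasted 2 h at 37 °C.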

For assay [4] the target is unchanged. As to the kind of experiment: qHTS assay to identify small molecule agonists of the thyrotropin-releasing hormone receptor (TRHR) signaling pathway (AID 1346891; calls by dose curve; further: series mostly up to about 58 µM). In outline:
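Kinetic fluorescence (3 min, 1 s intervals) reported intracellular calcium after compound transfer onto TRHR-Hek293 cells pre-loaded with dye for 2 h at 37 °C.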

Assay [5] in a line: Human pregnane X receptor (PXR) small molecule agonists, qHTS cell viability counter screen (AID 1346977). Further: nearly all actives have a fitted effect of over 50% in size. In outline:
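HepG2 cells stably carrying the PXR-Luc reporter are cultured with 5% charcoal-stripped FBS and treated with compounds for 24hr. CellTiter-Fluor is added at 23hr and fluorescence is read after 1hr.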

A short description of assay [6]: Caspase-3/7 induction in CHO-K1 cells by small molecules, qHTS cell viability counter screen (AID 1346979). Further: nearly all actives have a fitted effect of over 35% in size. Further: potency means the concentration at half of the fitted maximal effect. The method, boiled down:
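Seeding: 1,500 CHO-K1 cells/well. Rest: 5hr, 37C. Treatment: compounds in DMSO, 16hr. Read: CellTiter-Fluor, 1hr, fluorescence.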

The nature of assay [7]: Caspase-3/7 induction in CHO-K1 cells by small molecules, qHTS assay (AID 1346980). Further: nearly all actives have a fitted effect of over 15% in size. The method, boiled down:
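Wild-type CHO-K1 cells exposed to compounds for 17hr at 37 C, 5% CO2. Caspase-3/7 activity then measured by Caspase-Glo 3/7 luminescence after 30min at room temperature.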

A short description of assay [8]: Caspase-3/7 induction in HepG2 cells by small molecules, qHTS cell viability counter screen (AID 1346981). Further: series mostly up to about 92 µM; nearly all actives have a fitted effect of over 30% in size. In outline:
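Counter screen for cytotoxicity: HepG2 exposed 16 hr to compounds, then CellTiter-Fluor viability signal (fluorescence, 1 hr reagent incubation).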

Assay [9] in a line: qHTS assay to identify small molecule agonists of the TGF-beta/Smad signaling pathway - cell viability counter screen (AID 1346829). Further: top concentration of the series differs between compounds; nearly all actives have a fitted effect of over 45% in size. The method, boiled down: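 Cytotoxicity counter screen: CellTiter-Glo luminescence (30 min, room temperature) measured in the SBE-bla HEK 293T reporter wells after 5 hr compound treatment at 37 C and the 2 hr substrate step.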
Assay [10] can be described thus: Caspase-3/7 induction in HepG2 cells by small molecules, qHTS assay (AID 1346978). Further: nearly all actives have a fitted effect of over 15% in size. The method, boiled down: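 Wild-type HepG2 cells, 2,000/well, settled 5 hr at 37 C and 5% CO2, then compound-treated for 17 hr; caspase-3/7 activity read by luminescent Caspase-Glo 3/7 after 30 min at room temperature.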

Values without a mark were called inactive. Results filed as inconclusive are left out. Activity calls are given as the source filed them. Unless noted, the call rests on the fitted dose curve; in most records, active means well fitted curve in the direction sought with a large enough effect in the repeat runs; inconclusive means weak or mixed curves; inactive means no such curve, though single readings can be large; an effect the other way counts as inactive or inconclusive.
On the % scale 0 is the no-effect control and ±100 the full control effect.

Chain of Thyrotropin-releasing hormone receptor (Homo sapiens) (P34981 whole entry, looked up): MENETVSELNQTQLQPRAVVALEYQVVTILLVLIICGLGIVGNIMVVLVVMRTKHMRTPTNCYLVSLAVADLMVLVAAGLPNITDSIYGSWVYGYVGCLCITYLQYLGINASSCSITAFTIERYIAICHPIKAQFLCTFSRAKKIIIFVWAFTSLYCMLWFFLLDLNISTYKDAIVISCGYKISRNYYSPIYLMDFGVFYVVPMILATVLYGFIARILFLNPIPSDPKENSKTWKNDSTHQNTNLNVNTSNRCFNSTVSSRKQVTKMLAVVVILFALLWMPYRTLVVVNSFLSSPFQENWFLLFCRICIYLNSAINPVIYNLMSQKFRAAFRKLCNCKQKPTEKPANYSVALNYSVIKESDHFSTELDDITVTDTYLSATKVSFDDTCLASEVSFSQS

For `CO/N=C(/C(=O)N[C@@H]1C(=O)N2C(C(=O)O)=C(Cn3nnc(C)n3)CS[C@H]12)c1csc(N)n1`, the compound was called inactive in assay [1], in assay [2], in assay [3], in assay [4] and in [7]. The Potency result in [5], in assay [6] and in [8] was “inactive” in each case.
Take `O=CN1CCOCC1`: the result in assay [9], in [2], in assay [3], in [4], in [10] and in assay [7] was inactive. The Potency result in [5], in [6] and in assay [8] was “inactive” each time.
`CC(C)CCO`: the compound was called inactive in assay [1], in assay [2] and in assay [7]. Besides, the Potency result in assay [5] and in assay [8] was “inactive” each time.
With `O=C(O)CCNC(=O)c1ccccc1`, the outcome in assay [9], in assay [2], in assay [3], in [4], in [10] and in [7] was inactive. The Potency entry in assay [5], in assay [6] and in assay [8] was “inactive” throughout.
With `FC(F)(F)/C(=N\OCC1OCCO1)c1ccc(Cl)cc1`, the call in assay [1], in assay [2], in [3], in [4], in [10] and in assay [7] was inactive. Besides, the Potency entry in assay [6] and in assay [8] was “inactive” each time.
Turning to `C1=CCC(c2ccccc2)CC1` (centres undefined), the compound was called inactive in assay [1], in assay [2], in [3], in assay [4] and in assay [7]. Moreover, the Potency result in assay [5], in [6] and in assay [8] was “inactive” in each case.
In the case of `CCCCC(C)C(=O)O` (centres undefined), the result in [1], in assay [2], in [10] and in assay [7] was inactive. For the same compound, the Potency result in assay [5] and in [6] was “inactive” throughout.
Regarding `O=CO`, the viability change, negative = cytotoxic in assay [1] was -0.889% [at 6.97 µM]. Besides, in [2], the activation was 2.26% [at 6.97 µM]. The activity change, negative = cytotoxicity in assay [5] was -2.18% [at 8.39 µM]; in [6] it was -2.32% [at 8.39 µM]; in assay [8] it was 4.68% [at 8.39 µM]. In addition, the caspase activation in assay [10] is 0.203% [at 8.39 µM]. For the same compound, the caspase-3/7 activation in assay [7] is 0.126% [at 8.39 µM].
As for `C=C(C)[C@@H]1CC[C@@H](C)C[C@@H]1O`, the compound was called inactive in assay [1], in [2] and in assay [7]. Besides, the Potency entry in [5] and in [8] was “inactive” throughout.
Turning to `C[Si]1(C)N[Si](C)(C)N[Si](C)(C)N1`, the call in assay [9], in assay [2], in [3], in assay [4], in [10] and in [7] was inactive. In addition, the Potency entry in [5], in assay [6] and in [8] was “inactive” throughout.
As to `Cc1cc(O)c2c(c1)C(=O)c1cccc(O)c1C2=O`, the call in assay [1], in [2], in assay [3], in assay [4], in [10] and in [7] was inactive. Also, the Potency in [6] is 29.9 µM (active). Further, the Potency entry in [8] is “inactive”.
Take `CN(C)CCCNCCC#N`: the outcome in assay [9], in assay [2], in [3], in assay [4], in [10] and in [7] was inactive. The Potency entry in [5], in assay [6] and in assay [8] was “inactive” in each case.
Consider `CCN(CC)C(=O)C1CN2CCc3cc(OC)c(OC)cc3C2CC1OC(C)=O` (centres undefined), for which the outcome in assay [1], in assay [2], in assay [3], in assay [4], in [10] and in assay [7] was inactive. In addition, the Potency entry in assay [5] and in assay [8] was “inactive” throughout.
`CN[C@@H]1[C@@H](O)[C@@H](O[C@@H]2[C@H](O)[C@H](O[C@H]3OC(CN)=CC[C@H]3N)[C@@H](N)C[C@H]2N)OCC1(C)O` (some centres undefined): the compound was classed as inactive in [1], in assay [10] and in assay [7]. Moreover, the Potency entry in assay [5], in [6] and in assay [8] was “inactive” in each case.
With `CCS(=O)(=O)CCn1c([N+](=O)[O-])cnc1C`, the compound was classed as inactive in assay [1], in assay [2], in assay [3], in assay [4] and in assay [10]. Further, the Potency result in assay [5] and in [8] was “inactive” each time.
As for `CC(=O)Nc1ccc(C)cc1`, the compound was classed as inactive in [1], in [2], in assay [3], in assay [4], in assay [10] and in [7]. In addition, the Potency result in assay [5], in assay [6] and in assay [8] was “inactive” in each case.
Regarding `Cc1ccccc1N1CCN(CCc2nnc3n2CCCC3)CC1`, the compound was called inactive in assay [9], in [2], in [3], in [4], in [10] and in [7]. Besides, the Potency result in assay [5], in assay [6] and in assay [8] was “inactive” in each case.
As to `C=C(C)C(=O)OCCCCCCOC(=O)C(=C)C`, the compound was classed as inactive in [9], in assay [2], in [3], in assay [4], in assay [10] and in assay [7]. The Potency entry in assay [5], in [6] and in assay [8] was “inactive” throughout.
For the compound `CCCOC(=O)CCCCC(=O)OCCC`, the call in assay [1], in [2], in assay [3], in [4] and in assay [10] was inactive. The Potency entry in [5], in [6] and in assay [8] was “inactive” in each case.
For the compound `CC(=O)N(CC(O)CO)c1c(I)c(C(=O)NCC(O)CO)c(I)c(C(=O)NCC(O)CO)c1I` (centres undefined), the outcome in assay [1], in [2], in [10] and in assay [7] was inactive. Further, the Potency result in assay [5], in assay [6] and in assay [8] was “inactive” each time.
Take `CCC(O)C(C)(C)C` (centres undefined): the result in assay [1], in assay [2], in [3], in assay [4] and in assay [7] was inactive. Further, the Potency entry in assay [6] and in [8] was “inactive” each time.
On to `O=C(Oc1ccccc1C(=O)O)c1ccccc1O`, for which the result in [1], in assay [2], in [3], in assay [4], in assay [10] and in [7] was inactive. The Potency entry in [5], in [6] and in [8] was “inactive” each time.
For the compound `C=CCOc1c(Br)cc(C(C)(C)c2cc(Br)c(OCC=C)c(Br)c2)cc1Br`, the result in assay [1], in assay [2] and in [7] was inactive. Moreover, the Potency entry in assay [6] and in [8] was “inactive” throughout.
Consider `CC(C)=CC(C)(C)C`, for which the result in assay [9], in [2], in assay [3], in assay [4], in assay [10] and in [7] was inactive. Also, the Potency result in assay [5], in [6] and in [8] was “inactive” throughout.

(Values after PubChem BioAssay (Tox21).)
